The nature of experiment [1]: Cell Viability - BJ (AID 421; calls by dose curve;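 also: potency is read from the fitted curve at half-maximal effect; cells exposed to compound for 40 hours at 37 °C before readout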). Conditions: BJ fibroblast viability, qHTS. The procedure, abridged: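 Normal human BJ foreskin fibroblasts, 1500/well in complete medium, treated 40 hr at 37 °C. Cellular ATP by CellTiter-Glo luminescence; normalized to DMSO and 100 uM tamoxifen, AC50 from Hill fit.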
A short description of experiment [2]: Cell Viability - MRC5 (AID 434; calls by dose curve;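 also: potency is read from the fitted curve at half-maximal effect; potency reflects cytotoxicity seen as loss of intracellular ATP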). The conditions noted are these: MRC5 lung fibroblast viability, qHTS. In outline: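 MRC5 normal human lung fibroblasts, 1500 cells/well, exposed to compound for 40 hr at 37 C. Cellular ATP was read by CellTiter-Glo luminescence; data normalized to DMSO and 100 uM tamoxifen, with AC50 from Hill fits.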
In experiment [3] the target is Mitogen-activated protein kinase 10 (Mus musculus) (UniProt Q61831). Kind of experiment: JNK3 AlphaScreen Assay (AID 530; active = well fitted curve in either direction with a large enough effect, not every such curve was filed as active;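 also: kinase came from lysate of stimulated human HepG2 cells; signal reports phosphorylation of biotinylated GST-cJun 1-79 at Ser73 with 10 µM ATP; % is scaled to controls: 0 for no effect and ±100 for the full control effect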). The procedure, abridged:
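Pre-activated (IL-1β/TNFα) JNK3 in HepG2 lysates phosphorylates biotin-GST-cJun(1-79), 10 uM ATP; anti-phospho-cJun(Ser73) AlphaScreen read at room temperature, pH 7.6 Tris buffer. Compounds pre-incubated 15 min as titrations.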
In general terms: In Alpha technology, singlet oxygen from a donor bead excites a nearby acceptor bead.

Experiment [4] in a line: Cell Viability - N2a (AID 540).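 Also: plate controls were DMSO alone for no effect and tamoxifen control for full effect; nearly all actives have a fitted effect of over 45% in size.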 Conditions: N2a mouse neuroblastoma cell viability; activity change, negative = cytotoxicity: at 92.2 µM (top of the series). The procedure, abridged: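 Luminescent ATP signal (CellTiter-Glo, 20 min at room temperature) served as the viability read-out after N2a cells were treated with compounds for 40 hours at 37 °C. Concentration-response data were fitted to the Hill equation for AC50.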

Experiment [5] can be described thus: Cellular Toxicity (caspase-3) HepG2 (AID 654).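 Also: cells exposed to compound for 16 hours before reading; 0% = DMSO alone and 100% = caspase signal from 100 µM tamoxifen.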 The procedure, abridged: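 Cells plated 5 hr at 37 °C, compound added, incubated 16 hr at 37 °C. Caspase-Glo 3/7 reagent followed, 20 min at room temperature, then luminescence read. Activation scored as signal increase; AC50 from Hill fit.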
A short description of experiment [6]: Cellular Toxicity (caspase-3) BJ (AID 658).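 Also: 0% = DMSO basal and 100% = 10 µM staurosporine.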 The procedure, abridged:
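BJ human foreskin fibroblasts, 1000 cells/well, treated 16 hours at 37 °C in complete medium; caspase 3/7 activity by Caspase-Glo luminescence after 1 hr at room temperature. Normalized to DMSO and 10 uM staurosporine; AC50 from Hill fits.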

The nature of experiment [7]: Cellular Toxicity (caspase-3) MRC-5 (AID 659).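 Also: 0% = DMSO basal and 100% = 10 µM staurosporine.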 The procedure, abridged: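 MRC-5 human normal lung fibroblasts, 1500 cells/well, treated 16 h at 37 °C in complete medium. Caspase 3/7 measured by Caspase-Glo luminescence after 1 h at room temperature. Normalized to DMSO and 10 uM staurosporine; AC50 from Hill fit.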
Experiment [8] can be described thus: Cellular Toxicity (caspase-3) Hek293 (AID 664).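 Also: cells exposed to compound for 16 h at 37 °C before readout.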 The conditions noted are these: HEK293 caspase-3 activation, DMSO = 0%, 100 µM tamoxifen = 100%; at 92.2 µM (top of the series). In outline: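 Cells plated, 5 hr at 37 °C; compounds added; 16 hr at 37 °C; Caspase-Glo 3/7 reagent, 20 min RT; luminescence read. Activation expressed relative to DMSO and 100 uM tamoxifen, AC50 by Hill model.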

Experiment [9] is described as follows: Cellular Toxicity (caspase-3) N2a (AID 665).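 Also: compound exposure lasted 16 h at 37 °C before readout.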 In outline: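 N2a cells, 1500/well, 5 h settle at 37 °C; cpd 16 h, 37 °C; Caspase-Glo 3/7, 1 h RT; luminescence. Norm: DMSO = 0, 10 uM staurosporine = 100%. AC50, Hill fit.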
Experiment [10] can be described thus: Cellular Toxicity (caspase-3) NIH 3T3 (AID 666).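 Also: caspase signal read after 16 h compound exposure; 0% = DMSO basal and 100% = 100 µM tamoxifen stimulation.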 The procedure, abridged:
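Luminescence from aminoluciferin released by caspase-3/7 cleavage of a peptide substrate served as read-out. Mouse fibroblast NIH 3T3 cells were exposed to compounds over a concentration range for 16 hours, and AC50 values came from standard Hill modelling.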

Experiment [11] has as its target Cytochrome P450 3A4 (Homo sapiens) (UniProt P08684). Kind of experiment: qHTS Assay for Inhibitors and Substrates of Cytochrome P450 3A4 (AID 884). Also: nearly all actives have a fitted effect of over 50% in size. Also: potency is read from the fitted curve at half-maximal effect. As to activity change, negative = inhibition: % is scaled to controls: 0 for no effect and ±100 for the full control effect. The procedure, abridged:
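20 nM human CYP3A4 with 25 uM Luciferin-PPXE (at KM) in 200 mM KPO4, preincubated 10 min with compound; NADPH regeneration started a 60 min RT reaction. Luciferin detected by luminescence, normalized to 57 uM ketoconazole as full inhibition.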
(In general: In qHTS, concentration-response curves come from the screen itself.)

Experiment [12] is described as follows: MultiTox-Fluor Cytotoxicity Assay - LYMP1-001 - Dead Cells (AID 946).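 Also: 0% = DMSO and 100% = tetraoctylammonium bromide.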 The procedure, abridged:
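LYMP1-001 lymphoblastoid cells (2500/well) treated 16 h at 37 C. Dead-cell protease cleavage of bis-AAF-R110 read at Ex/Em 485/520. Normalized to DMSO and 15 uM tetraoctylammonium bromide; AC50 from Hill fits.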

Experiment [13] in a line: MultiTox-Fluor Cytotoxicity Assay - LYMP1-002 - Live Cells (AID 955). Also: % is scaled to controls: 0 for no effect and ±100 for the full control effect. The procedure, abridged: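 Read-out is live-cell protease activity (cell-permeant GF-AFC substrate, fluorescence Ex/Em=405/510), where a decrease indicates acute toxicity. Human lymphoblastoid cells were treated 16 hours at 37 C in a concentration series, and AC50 values came from standard Hill modelling.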

The nature of experiment [14]: MultiTox-Fluor Cytotoxicity Assay - LYMP1-003 - Dead Cells (AID 961).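 Also: 0% = DMSO and 100% = tetraoctylammonium bromide; nearly all actives have a fitted effect of over 70% in size.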 In outline: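 LYMP1-003 human lymphoblastoid cells (2500/well) exposed to compound 16 h at 37 C in complete medium; dead-cell protease read with bis-AAF-R110 fluorescence (Ex/Em 485/520) after 60 min at room temperature. Normalized to DMSO and 15 uM tetraoctylammonium bromide; AC50 from Hill fit.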

Experiment [15] is described as follows: MultiTox-Fluor Cytotoxicity Assay - LYMP1-003 - Live Cells (AID 962).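 Also: 0% = DMSO only and full loss = 92 µM tetraoctylammonium bromide; cytotoxic hits lower the live-cell protease signal.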 In outline: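 qHTS, 1536-well; 2500 cells/well LYMP1-003; 5 hr 37 C settle; cpd 16 hr 37 C; MultiTox-Fluor reagent 60 min RT; live-cell protease fluor. 405/510; Hill-fit AC50; tetraoctylammonium bromide pos. ctrl.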
A short description of experiment [16]: Cell Viability - LYMP2-026 (AID 989).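 Also: cells exposed to compound for 24 h at 37 °C; % is scaled to controls: 0 for no effect and ±100 for the full control effect; nearly all actives have a fitted effect of over 50% in size.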 The procedure, abridged:
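Luminescent ATP signal (CellTiter-Glo, 30 min room temperature) measures viable lymphoblastoid cells after 24 hr compound treatment at 37 C. Decreased ATP reflects acute toxicity; AC50 values come from Hill-equation modeling.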

The nature of experiment [17]: Cell Viability - LYMP1-002 - Assay at 24 hr (AID 993). Also: % is scaled to controls: 0 for no effect and ±100 for the full control effect. The procedure, abridged:
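Cells plated 2500/well, 5 hr 37 C; compounds added, 24 hr 37 C; CellTiter-Glo added, 30 min RT; luminescence read. Tetraoctylammonium bromide positive control. Hill-equation AC50.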

The nature of experiment [18]: qHTS assay for small molecule agonists of retinoid X receptor alpha signaling (AID 588544). Conditions: HEK293T RXRa-UAS-bla, beta-lactamase reporter, 18 h; 530 nm emission.
Experiment [19] addresses Peroxisome proliferator-activated receptor alpha (Homo sapiens) (UniProt Q07869). Kind of experiment: qHTS assay for small molecule agonists of the peroxisome proliferator-activated receptor alpha (PPARalpha) signaling pathway (AID 651778). Also: % of control where 0% means no effect. The conditions noted are these: PathHunter PPARalpha complementation, chemiluminescence, 6 h; stronger effect = higher value. In outline:
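Enzyme-fragment complementation assay in which ligand-bound PPARalpha translocates and forms an active enzyme that generates chemiluminescence. Cells were plated overnight, exposed to compound for 6 hr at 37 C, and then given detection reagent for 60 min at room temperature.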

Experiment [20] can be described thus: qHTS assay for cell viability of the p53RE-bla HCT-116 cell line (AID 743292). Also: % is scaled to controls: 0 for no effect and ±100 for the full control effect; nearly all actives have a fitted effect of over 55% in size. In outline: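 CellSensor p53RE-bla HCT-116 cells (4,000/well) pre-incubated 5 h at 37 C, then exposed to compounds in DMSO for 16 h at 37 C. Viability read as ATP content by CellTiter-Glo luminescence after 30 min at room temperature.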

Consider 7 molecules from PubChem BioAssay (NCATS).

“And” between values parts separate entries of the source, which are not always exact repeats. Equal values may be shown once. Inconclusive results are not listed. The source made the active and inactive calls. Unless noted, calls follow the shape of the dose curve; as a rule, active = well fitted curve in the direction sought with a large enough effect; inconclusive = small, poorly fitted or top-dose-only effect, or another doubt; inactive = no such curve, though single readings can be large; an effect the other way counts as inactive or inconclusive. A value given as a limit tells only on which side of the number the result lay.

Sequence of Peroxisome proliferator-activated receptor alpha (Homo sapiens) (Q07869 whole entry, looked up, the tested form may be a part): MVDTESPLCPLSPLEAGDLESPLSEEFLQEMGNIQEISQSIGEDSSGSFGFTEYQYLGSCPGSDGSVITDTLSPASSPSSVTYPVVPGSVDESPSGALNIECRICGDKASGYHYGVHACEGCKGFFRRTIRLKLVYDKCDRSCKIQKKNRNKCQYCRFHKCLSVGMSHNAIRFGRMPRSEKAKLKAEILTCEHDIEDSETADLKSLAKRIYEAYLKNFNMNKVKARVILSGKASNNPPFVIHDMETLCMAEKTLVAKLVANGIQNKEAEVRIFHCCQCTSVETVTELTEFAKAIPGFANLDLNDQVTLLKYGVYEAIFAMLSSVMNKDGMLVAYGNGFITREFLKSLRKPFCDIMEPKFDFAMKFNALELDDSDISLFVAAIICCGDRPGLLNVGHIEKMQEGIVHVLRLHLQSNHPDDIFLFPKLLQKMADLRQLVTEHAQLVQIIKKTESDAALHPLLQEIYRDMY
Sequence of Cytochrome P450 3A4 (Homo sapiens) (P08684 whole entry, looked up): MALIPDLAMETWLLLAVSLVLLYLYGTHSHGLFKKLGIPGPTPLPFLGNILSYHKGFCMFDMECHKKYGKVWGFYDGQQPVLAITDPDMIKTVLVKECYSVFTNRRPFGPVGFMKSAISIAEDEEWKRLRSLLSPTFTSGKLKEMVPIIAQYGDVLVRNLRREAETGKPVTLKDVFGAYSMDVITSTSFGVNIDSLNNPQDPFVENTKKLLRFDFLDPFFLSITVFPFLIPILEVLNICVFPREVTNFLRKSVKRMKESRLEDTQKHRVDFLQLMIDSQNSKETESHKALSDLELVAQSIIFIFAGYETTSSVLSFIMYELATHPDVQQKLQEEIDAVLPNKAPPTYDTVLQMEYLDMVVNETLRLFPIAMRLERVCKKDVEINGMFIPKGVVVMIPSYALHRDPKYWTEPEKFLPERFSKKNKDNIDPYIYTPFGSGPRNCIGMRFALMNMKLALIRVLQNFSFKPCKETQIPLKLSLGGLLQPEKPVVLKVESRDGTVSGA

Turning to `C=CC(=O)OCC(CC)CCCC` (configuration not stated), the Potency in [1] and in experiment [2] was > 92 µM (inactive) throughout. The Potency entry in [3], in experiment [4], in [10], in experiment [11], in [14] and in experiment [16] was “inactive” each time. Besides, the Potency entry in experiment [17] and in experiment [20] was “inactive” throughout. The outcome in experiment [5], in experiment [6], in experiment [7], in [9], in experiment [12] and in experiment [13] was inactive. Further, the call in experiment [15] was inactive. The caspase-3 activation in experiment [8] was 2.19% (inactive). Further, the max response is -3.1% and -13.3% in experiment [18]; 4.79% (inactive) and 0.332% (inactive) in experiment [19].
On to `CC[C@]1(OC(=O)CN)C(=O)OCc2c1cc1n(c2=O)Cc2cc3ccccc3nc2-1`, for which, in [3], the activity change, negative = inhibition is -1.42% [at 11.4 µM] (inactive).
With `COc1ccc(C=O)cc1`, the Potency in experiment [1] and in [2] was > 92 µM (inactive) in each case. Also, the Potency entry in [4], in experiment [10], in experiment [11], in [14], in experiment [16] and in experiment [17] was “inactive” each time. Besides, in experiment [20], the Potency result is “inactive”. The call in [5], in experiment [6], in experiment [7], in [9], in experiment [12] and in experiment [13] was inactive. Also, the molecule was called inactive in experiment [15]. The caspase-3 activation in experiment [8] is 1.65% (inactive). In addition, the max response is -0.469% in [18] and 2.57% (inactive) in experiment [19].
In the case of `COc1cc(-c2ccc(N)c(OC)c2)ccc1N`, the Potency in experiment [1] was > 92 µM (inactive); in [2], > 92 µM (inactive); in experiment [11], 12.6 µM (active). Further, the Potency entry in [4], in [10], in experiment [14], in [16], in experiment [17] and in [20] was “inactive” throughout. In addition, the call in experiment [5], in [6], in [7], in experiment [9], in experiment [12] and in experiment [13] was inactive. The molecule was called inactive in experiment [15]. Besides, the caspase-3 activation in experiment [8] was -1.4% (inactive). Besides, the max response in experiment [18] is 8.08% and -9.67%; in experiment [19], -3.45% (inactive) and -1.48% (inactive) and -1.31% (inactive).
Consider `Cc1cccc(N)c1C`, for which the Potency in [1] and in experiment [2] was > 92 µM (inactive) throughout. Further, the Potency entry in experiment [3], in experiment [4], in [10], in experiment [11], in experiment [14] and in experiment [16] was “inactive” in each case. The Potency entry in [17] and in experiment [20] was “inactive” each time. For the same molecule, the call in experiment [5], in experiment [6], in experiment [7], in experiment [9], in experiment [12] and in experiment [13] was inactive. In addition, the molecule was classed as inactive in experiment [15]. In experiment [8], the caspase-3 activation is 1.27% (inactive). The figures for the max response in experiment [18] and in experiment [19] were -3.13% and -1.4% (inactive), respectively.
On to `O=[N+]([O-])c1ccc2c3c(cccc13)CC2`, for which the Potency in experiment [1] and in experiment [2] was > 92 µM (inactive) each time. Further, the Potency entry in [3], in experiment [4], in [10], in experiment [14], in experiment [16] and in experiment [17] was “inactive” each time. Further, the Potency result in [20] was “inactive”. The molecule was classed as inactive in [5], in experiment [6], in experiment [7], in experiment [9], in [12] and in [13]. Also, the molecule was called inactive in experiment [15]. The caspase-3 activation in experiment [8] was 1.65% (inactive). For the same molecule, the max response in [18] is 20.4% and -8.69%; in experiment [19] it was -11.3% (inactive) and -0.119% (inactive).
In the case of `O=[N+]([O-])c1ccc(O)c([N+](=O)[O-])c1`, the Potency in experiment [1] and in [2] was > 92 µM (inactive) throughout. Moreover, the Potency entry in experiment [3], in experiment [10], in experiment [11], in experiment [14], in experiment [16] and in experiment [17] was “inactive” each time. In [20], the Potency entry is “inactive”. For the same molecule, the call in experiment [5], in [6], in experiment [7], in experiment [9], in experiment [12] and in experiment [13] was inactive. The molecule was classed as inactive in [15]. In addition, in experiment [8], the caspase-3 activation is -5.23% (inactive). The max response in [18] was -6.65%; in experiment [19] it was -7.09% (inactive).
